In the supplement of paper PMC3334620:
Whole data set: some 33,000 sequences, median “E-score (-0.5 to 0.5)” near -0.035, cut for the highest 2% near 0.35. The list comes from a sample in which the highest values are over-represented; it also holds similar and randomly drawn sequences.

molecular target: T1, Pdr3 (UniProt P33200); test: PBM E-score (8-mer binding enrichment) (E-score (-0.5 to 0.5)); higher = stronger / more preferred TF binding; conditions: protein concentration: 200 nM; construct: GST-full length
T1 sequence: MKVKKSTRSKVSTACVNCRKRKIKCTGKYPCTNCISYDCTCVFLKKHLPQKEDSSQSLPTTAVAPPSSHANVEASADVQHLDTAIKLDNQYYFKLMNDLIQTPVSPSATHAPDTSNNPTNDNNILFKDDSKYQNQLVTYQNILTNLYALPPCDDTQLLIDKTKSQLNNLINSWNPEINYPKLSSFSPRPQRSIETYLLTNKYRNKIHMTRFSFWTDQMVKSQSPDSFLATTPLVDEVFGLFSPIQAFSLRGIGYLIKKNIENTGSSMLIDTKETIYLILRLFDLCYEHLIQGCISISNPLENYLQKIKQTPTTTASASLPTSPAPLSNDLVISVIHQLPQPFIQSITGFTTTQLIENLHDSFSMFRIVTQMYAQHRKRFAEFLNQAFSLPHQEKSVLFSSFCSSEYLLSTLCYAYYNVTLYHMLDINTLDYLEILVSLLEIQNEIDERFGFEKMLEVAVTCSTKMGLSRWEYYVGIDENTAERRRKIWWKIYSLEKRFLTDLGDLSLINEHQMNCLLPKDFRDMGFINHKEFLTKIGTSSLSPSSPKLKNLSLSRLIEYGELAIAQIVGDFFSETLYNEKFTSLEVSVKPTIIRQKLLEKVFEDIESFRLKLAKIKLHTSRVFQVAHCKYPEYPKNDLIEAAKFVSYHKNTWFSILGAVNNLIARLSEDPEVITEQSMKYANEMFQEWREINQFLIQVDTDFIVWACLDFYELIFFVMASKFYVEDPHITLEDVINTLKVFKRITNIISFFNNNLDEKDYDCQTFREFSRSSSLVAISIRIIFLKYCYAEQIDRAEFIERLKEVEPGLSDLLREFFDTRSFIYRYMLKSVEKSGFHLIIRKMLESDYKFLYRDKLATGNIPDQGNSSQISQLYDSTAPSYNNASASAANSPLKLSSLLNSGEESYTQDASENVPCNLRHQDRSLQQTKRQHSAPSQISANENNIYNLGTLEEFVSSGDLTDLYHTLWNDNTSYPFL
How it was run: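 Each ungapped eight-base word and its reverse complement, pooled, received an E-score from the Universal PBM Analysis Suite. Underlying scans, normalised with masliner, recorded fluorescent anti-GST bound to GST-tagged yeast transcription factors. These were applied at about 100-200 nM to universal all-10-mer Agilent arrays double-stranded by primer extension.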

Sequence	PBM E-score
ACGAGGCA	-0.211
ACTCCGCA	0.154
GTCTTCAA	-0.189
CCACCGGC	0.204
GTCCCTGA	-0.23
ACTCTGCA	-0.125
ACCGCGAT	0.177
ATCCGCAG	0.316
CCCGCAGA	0.235
CCCGGATC	0.419
GACCCGGC	0.294
GCAAGATA	-0.00203
CCCCCGGG	0.364
CCGGCCTA	0.184
GGAACCTA	0.3
AATCCGTA	0.165
AGGGAAAC	-0.104
CTCCGGGA	0.399
GTTCCGCA	0.462
TATTCGCA	-0.0986
ACTGGAGC	-0.056
AGATCCGG	0.362
CAGGACCG	-0.0353
GGGTTTGA	-0.0398
CGGATAAA	0.383
GGCGGAGA	0.288

Sequence	PBM E-score
CGAACTTA	0.0051
ACCTTAGT	-0.174
CAGTTCCG	0.473
CGCAGATC	-0.0483
CAGGGACA	0.0593
TCCGATAA	0.289
CGAGCGCG	0.273
AGGAAATA	0.121
ATGGGCCG	0.0292
GCTTGGCC	-0.00234
ATCACGGG	0.0804
ACAAGGTG	-0.125
AGTTCTGG	-0.0246
AGGAGCCG	0.0342
TCAGTAAA	-0.00839
TGGATCCA	0.096
GCCCCGGA	0.41
AGTCTCGG	0.101
ACGCCTGA	-0.148
ACGGGAAG	0.133
CGCAATGC	-0.0405
GGCCCCCC	-0.0393
CCTACTCC	-0.0705
TCCCGGAA	0.463
CAACCGCA	0.0919
CGCGGAAG	0.454

Sequence	PBM E-score
CCGGAGGC	0.292
CCGGGCCC	0.345
AGATCGGG	0.0992
AGGACCCG	0.17
CACTGGTC	-0.078
GGATCTCA	0.0621
TGACGCAA	-0.165
ATCAACGG	0.247
GAGCGAAA	0.146
CCGCGGCG	0.477
GGCAGAAC	0.123
CATAACGC	-0.102
ATGATCTA	0.0443
TACGGACA	0.225
TACTCGGA	0.336
GCCGGATA	0.368
CGTCCGTC	-0.0265
AGGAATAG	-0.072
GCACCGTA	0.067
GGCGGGCA	0.219
GCCCAGGC	-0.138
CGCACGGC	0.142
GCGGATAC	0.311
CGACCATA	0.0144
CAGGAACC	-0.124
AACGGATG	0.283

Sequence	PBM E-score
CGGGATGA	0.369
GGCGGCCC	-0.00494
GGGAAGAC	-0.0964
CAGCCGGA	0.398
CCCGGGAA	0.443
GACATCTA	-0.0109
ATGCCGCG	0.346
ATACGGAC	0.239
CGCGAAAA	0.096
AACGAGAA	-0.0948
GTAACCCA	0.0499
GGTCGGAC	0.15
CTGGAACA	0.117
CGAGAGCG	0.0432
GCCGTGGA	0.258
GGAGGAAA	0.0123
CGTCCGGC	0.321
GTGCGGGA	0.252
AACGGATT	0.334
ATCCGCCA	0.185
ATTAGGGG	-0.0731
TGGAAAAA	0.0433
CCAGGAAA	-0.0248
AATTCCAA	-0.0365
CCCGGGCG	0.421
CACGGAGA	0.372

Sequence	PBM E-score
ATGGAAGG	-0.197
CTCAACTA	-0.0622
ATCTTTCC	0.265
CACGGAGC	0.374
ATATTCCG	0.426
CAGAATAG	-0.0833
GCGTTGCC	0.126
GGACCGGA	0.382
TGGGAAAA	-0.104
AGTCTGAT	-0.133
CTAGCAAA	-0.187
ACTTTCCT	-0.151
TAGGAAGA	-0.204
TCGGGACA	0.167
ATCGCGGC	0.213
AGATTCCT	-0.088
AAGCATCT	-0.243
TAAGCGTA	-0.311
CGGATCCG	0.489
CGAGAGGC	-0.119
TTACGGAA	0.419
CTGCGGAC	0.1
GGCAAACC	-0.147
CAGCTCTA	-0.128
AGGAGATA	-0.182
ATACTCCG	0.371

Sequence	PBM E-score
GGCAGCCA	0.0184
ACTTTGCA	0.00219
CCCACGGC	0.0935
GAGGAACC	0.0227
ACTGGGCG	-0.018
CTCCCGGA	0.386
ATCGGATC	0.301
CCCGCGGC	0.488
ACGCCCCG	0.181
GCACGGAA	0.451
TCCACGGA	0.477
ACCCGGAA	0.456
AATTTCCT	0.0149
AACTAGAC	-0.106
ACAGTGGT	-0.156
CAGGCACA	-0.171
CCCCGGGC	0.33
CGTATTTA	0.164
ATGAATAC	-0.0134
GTTACCCA	-0.159
AGTGGCGC	0.153
GACCCCGA	0.109
AATATTCC	0.362
CGCCGGAG	0.299
CTCAGAAC	-0.135
AATTTGTG	0.159

Sequence	PBM E-score
CCGGGGCG	0.374
CATACCCC	0.0622
CGGAAGTC	0.421
AAGGGGAG	-0.118
CCCGGCCG	0.357
CCTCTAGC	-0.247
CTCAAAAA	-0.0515
CGATCCCG	0.361
AGCACCAA	-0.0317
TATCCGAA	0.307
CGGAACCA	0.483
CGGAGCAG	0.403
CAGAACCG	0.116
ATGAAGCA	-0.152
CTTCCAAA	-0.155
GAAAGCCC	0.201
AAACCCGG	0.401
AATGTTAT	0.00821
CAGTCTGC	-0.173
GAACCGGC	0.247
